Assay results as given in PubChem BioAssay.
Results filed as inconclusive are left out. Activity calls are given as the source filed them. Unless noted, no stated cut-off is given here; in the data, active means response above about 15%; inactive means the rest.

What was measured:
[1] = yeast TOR pathway RPL19A-GFP modulators, primary screen, cell-based, S. cerevisiae, multiplex flow cytometry (AID 1862; in the data active means percent of DMSO control GFP below about 86%;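 further: lower values mimic rapamycin by blocking the RPL19A rise seen in DMSO cells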); conditions: S. cerevisiae RPL19A-GFP strain, flow cytometry fluorescence, 3 h; at 10 µM; stronger effect = lower value
[2] = modulators of MEP2-GFP levels in yeast, primary screen, S. cerevisiae, multiplex flow cytometry (AID 1867;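 active means GFP response, as percent of the DMSO control, above the screen-wide mean plus 3 SD, about 139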;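 further: median GFP channel fluorescence of barcode-gated MEP2-GFP cells measured by flow cytometry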); conditions: S. cerevisiae MEP2-GFP strain, 3 h, at 10 µM, stronger effect = higher value, 100% means same as DMSO wells
[3] = modulators of CIT2-GFP expression in yeast, primary screen, S. cerevisiae, GFP fusion, multiplex flow cytometry (AID 1870;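 active means percent response above a set limit, the screen-wide mean plus 3 SD, cut at about 130% in these data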;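 further: barcoded CIT2-GFP strain pooled with four other GFP strains with rapamycin as positive control; median GFP fluorescence per well over plate mean of DMSO wells so 100% = DMSO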); conditions: 3 h, at 10 µM, stronger effect = higher value
[4] = modulators of LAP4-GFP expression in yeast, primary screen, S. cerevisiae, multiplex flow cytometry (AID 1873;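 active means GFP signal, as percent of the solvent control, above the screen mean plus 3 SD, about 149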); conditions: 3 h, at 10 µM, stronger effect = higher value
[5] = modulators of AGP1-GFP expression in yeast TOR pathway, primary screen, cell-based, multiplex flow cytometry, S. cerevisiae (AID 1887;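 active means GFP signal above the screen-wide mean plus 3 SD, that is over about 124.5% of the solvent control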;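 further: AGP1-GFP fusion strain of S. cerevisiae within a five-strain barcoded multiplex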); conditions: 3 h, at 10 µM, stronger effect = higher value
[6] = inhibitors of CD8+ T cell-vesicle binding, pilot screen, LFA-1/ICAM-1 modulator project, MLPCN validation set, flow cytometry (AID 2523;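 active means response below a set limit, under 55% cells CD8-positive and vesicle-bound, and CD8 cells' 90th-percentile brightness under 279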;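 on vesicle binding response: mean PE anti-B7-1 fluorescence of CD8+ cells relative to row control; 100% = QL9-loaded vesicles with DMSO vehicle in the same plate row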); conditions: 2C mouse CD8+ T cells, at 7 µM, stronger effect = lower value; double positive events: measured here: CD8+/vesicle+ event percentage
[7] = molecular target: Integrin beta-1 (Homo sapiens) + Integrin alpha-4 (Homo sapiens) (UniProt P13612+P05556); assay: inhibition of HUTS-21 binding to VLA-4, pilot screen, VLA-4 allosteric modulator project, U937 cells, HUTS-21 mAb, flow cytometry, validation set (AID 2674;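 active means inhibition above 50%, about 3 SD of the validation set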;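 further: antibody binding induced by the VLA-4 ligand LDV present at three times its Kd; 0% = LDV ligand with antibody and no compound and 100% = antibody without LDV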); conditions: HUTS-21 LIBS mAb binding, at 6.7 µM, stronger effect = higher value, binding induced by LDV ligand
[8] = superoxide lowering in aged yeast cells, pilot screen, validation compound set (AID 2706;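 active means superoxide response below 65% of plate, a cut near 3 SD across the whole screen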;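 further: yeast exposed to compound for one week at 30 degrees C before staining; 100% = mean of all compound wells on the same plate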); conditions: S. cerevisiae aging, superoxide DHE fluorescence; at 10 µM; stronger effect = lower value
[9] = molecular target: Beta-adrenergic receptor kinase 1 (Homo sapiens) (UniProt P25098); assay: GRK2 binders displacing RNA aptamer, biochemical, validation, human GRK2, bead flow cytometry (AID 488806;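 active means aptamer binding inhibition above 30%, about 3 SD of noise from non-fluorescent compounds; inactive means inhibition at or below 30%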); conditions: bead-bound GRK2, FAM-aptamer displacement, at 10 µM, stronger effect = higher value
[10] = molecular target: Beta-2 adrenergic receptor (Homo sapiens) (UniProt P07550); assay: beta2AR agonists driving receptor internalization, pilot screen, cell-based, FAP fluorogen, flow cytometry, validation set (AID 504459;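 active means percent response above 42, roughly 3 SD of non-fluorescent test compounds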;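 further: agonist-driven loss of surface beta2AR via internalization measured by FAP dye flow cytometry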); conditions: Am2.2-beta2AR cells, FAP surface receptor flow cytometry; at 10 µM; stronger effect = higher value
[11] = molecular target: AP-2 complex subunit beta (Homo sapiens) (UniProt P63010); assay: inhibitors of arrestin peptide binding to AP2, pilot screen, biochemical, validation set, GST-AP2 beads, flow cytometry (AID 504541;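 active means inhibition above 54%, about 3 SD of non-fluorescent compounds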;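 further: AP2 carries R879A mutation and is captured from E. coli lysate; bead-bound FITC arrestin peptide fluorescence measuring arrestin peptide binding to AP2; 0% = DMSO wells and 100% = excess unlabeled arrestin peptide control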); conditions: FITC arrestin peptide, at 10 µM, stronger effect = higher value, AP2 beta2 appendage fragment, R879A mutant
[12] = yeast V-ATPase proton transport modulators, S. cerevisiae, pHLuorin, HTS validation (AID 504600);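 further: plate controls were DMSO for no effect and reference compound for full effect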; conditions: S. cerevisiae pHLuorin cytosolic pH, at 10 µM, stronger effect = higher value
[13] = tested on: anti-desmoglein-3 scFv antibody binding to human DSG3; assay: inhibitors of anti-DSG3 scFv binding to DSG3, pilot screen, biochemical, validation compound set, bead-based, flow cytometry (AID 588368;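 active means binding below the plate cutoff, the plate median minus 3 SD, with a reading above zero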;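 further: signal is the median channel fluorescence of bead-bound GFP antibody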); conditions: Protein G beads, DSG3-Fc, scFv-GFP binding, at 10 µM, stronger effect = lower value
[14] = inhibitors of fungal efflux pumps CDR1, CDR2, MDR1, pilot screen, validation compound set, multiplex, phenotypic (AID 588506;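 active means efflux inhibition above 0.42, the validation set average plus 4 SD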;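 further: Nile Red retained in cells so higher fluorescence means more efflux inhibition; 0 = negative control wells and 1 = enniatin B 25 µM full block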); conditions: S. cerevisiae pump-expressing triplex, Nile Red efflux flow cytometry; at 10 µM; stronger effect = higher value; the pumps come from Candida albicans
[15] = molecular target: ATP-binding cassette sub-family B member 6 (Homo sapiens) (UniProt Q9NP58); assay: ABCB6 transporter inhibitors, pilot screen, K562-ABCB6 cells, flow cytometry, validation set (AID 588550;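 active means inhibition above the screen-wide mean plus 3 SD, about 51%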;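 further: 0% = DMSO wells and 100% = benzethonium chloride 70 µM positive control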); conditions: K562-ABCB6 porphyrin accumulation, 1 h, at 10 µM, stronger effect = higher value
[16] = promoters of myeloid differentiation in arrested cells, primary screen, cell-based, GFP/MAC1 double positive, flow cytometry, validation set (AID 588685;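 active means differentiation response of at least 50%, scaled between solvent and reference control, from cells with both markers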;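 further: compound exposure lasts four days before antibody staining and flow analysis; 0% = DMSO wells and 100% = 5 µM fulvestrant positive control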); conditions: ER-HoxA9 marrow cells, stronger effect = higher value, normalized: vehicle 0, fulvestrant 100

Chain of AP-2 complex subunit beta (Homo sapiens) (P63010 whole entry, looked up, the tested form may be a part, one chain of several): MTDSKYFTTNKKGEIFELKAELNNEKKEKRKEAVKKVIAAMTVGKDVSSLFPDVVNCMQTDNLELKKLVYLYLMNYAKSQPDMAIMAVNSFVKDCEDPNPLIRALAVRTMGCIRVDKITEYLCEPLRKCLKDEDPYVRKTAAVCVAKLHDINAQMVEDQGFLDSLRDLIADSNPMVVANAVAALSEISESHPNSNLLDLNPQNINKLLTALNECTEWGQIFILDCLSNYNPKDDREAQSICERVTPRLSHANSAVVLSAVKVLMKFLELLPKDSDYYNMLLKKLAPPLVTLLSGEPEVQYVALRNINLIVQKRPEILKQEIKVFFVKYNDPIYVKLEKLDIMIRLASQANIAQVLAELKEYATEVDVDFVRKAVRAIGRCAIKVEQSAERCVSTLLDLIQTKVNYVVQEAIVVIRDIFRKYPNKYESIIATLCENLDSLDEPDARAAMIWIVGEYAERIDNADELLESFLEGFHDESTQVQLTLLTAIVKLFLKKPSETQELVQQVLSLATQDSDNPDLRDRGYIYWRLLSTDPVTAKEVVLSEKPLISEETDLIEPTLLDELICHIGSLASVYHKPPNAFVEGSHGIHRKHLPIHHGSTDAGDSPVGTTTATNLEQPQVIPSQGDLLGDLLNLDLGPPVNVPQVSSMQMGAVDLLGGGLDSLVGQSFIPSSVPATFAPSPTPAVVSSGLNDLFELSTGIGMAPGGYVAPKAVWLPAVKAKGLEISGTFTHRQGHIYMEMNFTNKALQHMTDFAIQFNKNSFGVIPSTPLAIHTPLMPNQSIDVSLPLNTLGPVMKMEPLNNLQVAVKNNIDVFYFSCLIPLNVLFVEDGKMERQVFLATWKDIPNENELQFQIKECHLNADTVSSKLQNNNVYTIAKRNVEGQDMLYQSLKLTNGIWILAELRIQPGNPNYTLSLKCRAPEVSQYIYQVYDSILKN
Chain of ATP-binding cassette sub-family B member 6 (Homo sapiens) (Q9NP58 whole entry, looked up): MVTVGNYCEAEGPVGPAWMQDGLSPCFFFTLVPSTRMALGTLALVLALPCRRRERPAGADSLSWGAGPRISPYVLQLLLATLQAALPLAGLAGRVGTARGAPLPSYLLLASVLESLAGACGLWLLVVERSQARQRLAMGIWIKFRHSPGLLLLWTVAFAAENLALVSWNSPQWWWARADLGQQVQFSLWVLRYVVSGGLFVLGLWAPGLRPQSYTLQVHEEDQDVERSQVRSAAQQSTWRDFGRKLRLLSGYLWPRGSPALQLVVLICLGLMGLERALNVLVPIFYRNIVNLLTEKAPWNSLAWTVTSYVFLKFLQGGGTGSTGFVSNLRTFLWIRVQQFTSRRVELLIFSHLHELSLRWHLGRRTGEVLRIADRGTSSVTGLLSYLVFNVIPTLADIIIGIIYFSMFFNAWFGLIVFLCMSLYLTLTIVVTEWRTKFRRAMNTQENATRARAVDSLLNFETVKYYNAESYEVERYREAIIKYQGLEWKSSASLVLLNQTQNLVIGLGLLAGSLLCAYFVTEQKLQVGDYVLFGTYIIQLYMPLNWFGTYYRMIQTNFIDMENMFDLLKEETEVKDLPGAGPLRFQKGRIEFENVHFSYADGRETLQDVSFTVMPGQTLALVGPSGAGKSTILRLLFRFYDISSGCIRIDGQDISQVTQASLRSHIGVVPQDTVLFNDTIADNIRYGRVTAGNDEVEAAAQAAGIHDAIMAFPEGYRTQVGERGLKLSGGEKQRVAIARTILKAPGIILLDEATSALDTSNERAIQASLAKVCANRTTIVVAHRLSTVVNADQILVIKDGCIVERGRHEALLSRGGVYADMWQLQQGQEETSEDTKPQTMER
Chain of Beta-2 adrenergic receptor (Homo sapiens) (P07550 whole entry, looked up): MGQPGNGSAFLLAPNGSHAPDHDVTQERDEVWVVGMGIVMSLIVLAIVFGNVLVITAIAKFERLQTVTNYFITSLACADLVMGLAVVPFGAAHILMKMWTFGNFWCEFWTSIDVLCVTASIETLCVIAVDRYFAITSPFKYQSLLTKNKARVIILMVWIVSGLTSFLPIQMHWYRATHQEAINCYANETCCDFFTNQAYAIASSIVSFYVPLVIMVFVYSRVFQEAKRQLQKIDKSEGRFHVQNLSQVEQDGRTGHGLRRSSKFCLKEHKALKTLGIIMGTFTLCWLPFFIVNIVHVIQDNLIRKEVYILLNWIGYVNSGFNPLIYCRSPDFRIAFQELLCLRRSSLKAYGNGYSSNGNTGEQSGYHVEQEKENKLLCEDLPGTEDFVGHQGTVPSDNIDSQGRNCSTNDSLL
Chain of Beta-adrenergic receptor kinase 1 (Homo sapiens) (P25098 whole entry, looked up): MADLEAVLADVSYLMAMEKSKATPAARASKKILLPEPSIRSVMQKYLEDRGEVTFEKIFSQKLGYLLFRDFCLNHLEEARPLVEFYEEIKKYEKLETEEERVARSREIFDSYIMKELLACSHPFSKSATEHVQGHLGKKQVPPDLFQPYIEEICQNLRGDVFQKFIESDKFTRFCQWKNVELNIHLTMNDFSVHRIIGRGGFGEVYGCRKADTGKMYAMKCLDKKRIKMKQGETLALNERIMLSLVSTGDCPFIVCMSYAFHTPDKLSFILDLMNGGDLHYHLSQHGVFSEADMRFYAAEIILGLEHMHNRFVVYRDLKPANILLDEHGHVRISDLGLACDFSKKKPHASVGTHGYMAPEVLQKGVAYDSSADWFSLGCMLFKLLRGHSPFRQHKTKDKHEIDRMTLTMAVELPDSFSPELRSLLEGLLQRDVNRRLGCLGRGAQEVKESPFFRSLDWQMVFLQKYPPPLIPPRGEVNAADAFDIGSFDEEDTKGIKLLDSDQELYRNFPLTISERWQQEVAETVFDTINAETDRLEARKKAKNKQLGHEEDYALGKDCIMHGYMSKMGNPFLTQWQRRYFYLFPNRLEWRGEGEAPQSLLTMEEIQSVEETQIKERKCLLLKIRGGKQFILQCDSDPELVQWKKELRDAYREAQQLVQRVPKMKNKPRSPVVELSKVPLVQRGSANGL
Chain of Integrin beta-1 (Homo sapiens) + Integrin alpha-4 (Homo sapiens) (P05556 whole entry, looked up): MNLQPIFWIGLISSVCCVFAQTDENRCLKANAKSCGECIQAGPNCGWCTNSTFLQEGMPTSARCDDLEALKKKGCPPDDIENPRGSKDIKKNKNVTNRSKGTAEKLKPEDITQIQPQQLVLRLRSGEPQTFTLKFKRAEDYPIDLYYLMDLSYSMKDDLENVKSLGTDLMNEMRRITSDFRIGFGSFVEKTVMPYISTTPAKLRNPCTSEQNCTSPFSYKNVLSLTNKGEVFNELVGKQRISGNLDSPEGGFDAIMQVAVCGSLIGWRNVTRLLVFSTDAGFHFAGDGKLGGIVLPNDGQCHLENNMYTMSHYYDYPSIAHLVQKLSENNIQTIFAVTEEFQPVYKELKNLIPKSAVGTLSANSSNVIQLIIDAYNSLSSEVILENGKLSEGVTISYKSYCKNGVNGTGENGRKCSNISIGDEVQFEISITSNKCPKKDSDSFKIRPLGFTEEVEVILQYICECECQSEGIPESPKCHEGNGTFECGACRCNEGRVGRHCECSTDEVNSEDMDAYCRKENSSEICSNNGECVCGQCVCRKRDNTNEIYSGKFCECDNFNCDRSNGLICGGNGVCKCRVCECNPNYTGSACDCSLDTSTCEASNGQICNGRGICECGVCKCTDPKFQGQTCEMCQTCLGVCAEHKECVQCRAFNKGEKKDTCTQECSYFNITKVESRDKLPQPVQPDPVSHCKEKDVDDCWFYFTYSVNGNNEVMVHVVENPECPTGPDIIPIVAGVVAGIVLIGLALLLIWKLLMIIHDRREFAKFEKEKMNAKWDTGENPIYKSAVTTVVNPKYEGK
Chain of Integrin beta-1 (Homo sapiens) + Integrin alpha-4 (Homo sapiens) (P13612 whole entry, looked up): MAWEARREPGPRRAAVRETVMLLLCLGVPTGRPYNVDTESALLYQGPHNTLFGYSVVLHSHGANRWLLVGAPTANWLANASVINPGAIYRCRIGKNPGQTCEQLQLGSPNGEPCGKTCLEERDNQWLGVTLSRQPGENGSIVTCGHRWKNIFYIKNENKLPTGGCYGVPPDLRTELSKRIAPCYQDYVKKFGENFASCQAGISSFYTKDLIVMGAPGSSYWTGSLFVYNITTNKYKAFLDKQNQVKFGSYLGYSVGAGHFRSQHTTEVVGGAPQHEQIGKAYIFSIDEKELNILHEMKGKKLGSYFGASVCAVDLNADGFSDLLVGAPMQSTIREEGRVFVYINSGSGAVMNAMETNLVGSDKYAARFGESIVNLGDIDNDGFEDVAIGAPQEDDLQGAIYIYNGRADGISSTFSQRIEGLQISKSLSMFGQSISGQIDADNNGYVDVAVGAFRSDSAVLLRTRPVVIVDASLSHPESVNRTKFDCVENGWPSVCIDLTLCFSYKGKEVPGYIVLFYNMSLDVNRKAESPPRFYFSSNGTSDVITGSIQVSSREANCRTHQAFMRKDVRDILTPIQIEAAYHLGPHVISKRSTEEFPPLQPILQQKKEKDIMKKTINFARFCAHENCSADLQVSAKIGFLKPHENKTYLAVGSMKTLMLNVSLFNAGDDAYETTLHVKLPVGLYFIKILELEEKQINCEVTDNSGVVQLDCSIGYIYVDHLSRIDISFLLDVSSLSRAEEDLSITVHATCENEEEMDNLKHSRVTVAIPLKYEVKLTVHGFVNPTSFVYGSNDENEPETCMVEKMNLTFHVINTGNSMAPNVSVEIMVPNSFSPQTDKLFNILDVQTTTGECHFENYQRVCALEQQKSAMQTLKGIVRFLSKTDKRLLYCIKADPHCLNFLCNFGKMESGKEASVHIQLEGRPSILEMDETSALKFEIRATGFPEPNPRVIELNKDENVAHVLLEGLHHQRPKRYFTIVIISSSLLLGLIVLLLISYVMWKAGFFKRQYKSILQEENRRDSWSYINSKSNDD

With `CN=C(NC#N)NCCSCc1nc[nH]c1C` the percent of DMSO control GFP [1] was 102% (inactive), the GFP response vs DMSO [2] was 101% (inactive) and the percent response of DMSO control [3] was 109% (inactive). The GFP response vs DMSO [4] was 94.8% (inactive), the GFP response, % of DMSO [5] was 102% (inactive) and the double positive events [6] was 62.1%. The vesicle binding response [6] was 195% (inactive), the inhibition [7] was -14.5% (inactive) and the superoxide response (% of plate) [8] was 104% (inactive). The aptamer binding inhibition [9] was -1% (inactive), the response [10] was 3.13% (inactive) and the inhibition [11] was 5.55% (inactive). For the same compound, the response [12] was 0.96% (inactive), the binding (% of control) [13] was 103% (inactive) and the efflux inhibition (fraction of control) [14] was -0.44 (inactive). The inhibition [15] was 9% (inactive) and the differentiation response [16] was -10.4% (inactive).
With `COc1ccc2cc(C3(C)NC(=O)NC3=O)ccc2c1` (stereo not drawn) the percent of DMSO control GFP [1] was 95.8% (inactive), the GFP response vs DMSO [2] was 116% (inactive) and the percent response of DMSO control [3] was 87.2% (inactive). For the same compound, the GFP response vs DMSO [4] was 117% (inactive), the GFP response, % of DMSO [5] was 99.7% (inactive) and the double positive events [6] was 60.5%. For the same compound, the vesicle binding response [6] was 147% (inactive), the inhibition [7] was -9.98% (inactive) and the superoxide response (% of plate) [8] was 104% (inactive). For the same compound, the aptamer binding inhibition [9] was 2% (inactive), the response [10] was 2.16% (inactive) and the inhibition [11] was -3.7% (inactive). For the same compound, the response [12] was -5.94% (inactive), the binding (% of control) [13] was 99.7% (inactive) and the efflux inhibition (fraction of control) [14] was -0.06 (inactive). The inhibition [15] was 8% (inactive) and the differentiation response [16] was 7.2% (inactive).
With `COc1ccccc1OS(=O)(=O)c1ccc(NC(C)=O)cc1` the percent of DMSO control GFP [1] was 87.1% (inactive), the GFP response vs DMSO [2] was 123% (inactive) and the percent response of DMSO control [3] was 101% (inactive). The GFP response vs DMSO [4] was 82.5% (inactive), the GFP response, % of DMSO [5] was 103% (inactive) and the double positive events [6] was 57.8%. For the same compound, the vesicle binding response [6] was 65.7% (inactive), the inhibition [7] was 10.3% (inactive) and the superoxide response (% of plate) [8] was 97% (inactive). The aptamer binding inhibition [9] was 2% (inactive), the response [10] was -16.4% (inactive) and the inhibition [11] was -11.8% (inactive). For the same compound, the response [12] was -0.65% (inactive), the binding (% of control) [13] was 101% (inactive) and the efflux inhibition (fraction of control) [14] was -0.35 (inactive). The inhibition [15] was 4% (inactive) and the differentiation response [16] was -4.09% (inactive).
In the case of `C[N+](C)(C)CCOP(=O)([O-])OC[C@H](O)CO`, the percent of DMSO control GFP [1] is reported as 103% (inactive), the GFP response vs DMSO [2] is reported as 103% (inactive) and the percent response of DMSO control [3] is reported as 105% (inactive). For the same compound, the GFP response vs DMSO [4] was 108% (inactive), the GFP response, % of DMSO [5] was 114% (inactive) and the double positive events [6] was 60.1%. For the same compound, the vesicle binding response [6] was 133% (inactive), the inhibition [7] was -3.77% (inactive) and the superoxide response (% of plate) [8] was 94.8% (inactive). For the same compound, the aptamer binding inhibition [9] was 1% (inactive), the response [10] was 2.22% (inactive) and the inhibition [11] was -6.21% (inactive). For the same compound, the response [12] was 0.86% (inactive), the binding (% of control) [13] was 102% (inactive) and the efflux inhibition (fraction of control) [14] was 0.25 (inactive). For the same compound, the inhibition [15] was 22% (inactive) and the differentiation response [16] was -6.03% (inactive).
